Measured values: the supplement of paper PMC6555819

Tests used:
Experiment in all cases: PBM binding z-score (relative to random genomic background probes); higher = stronger binding; sequences stand for … in GC…GCGATTGACAGCGTAGAATGAAGG
[1] = test system: RARb homodimer (NR concentration 270 nM)
In short: (§1)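 The probes on custom Agilent 4×180K protein-binding microarrays were double-stranded, with 34-nt variable regions bearing direct-repeat seeds, single-nucleotide variants, half-site ablations and random human genomic background sequences. Incubation lasted 1 h with ligand-free nuclear receptor dimers in PBS pH 7.4, 2% milk, 0.02% Triton X-100, 1 mM DTT, 0.2 mg/mL BSA and 0.4 mg/ml salmon testes DNA. Antibodies against each partner (one per run) detected bound dimers, and fluorescence scans were regression-normalized. Binding z-scores take the random background probes as reference.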

[2] = test system: RARg:RXRa (NR concentration 270 nM, RXRa partner concentration 90 nM)
In short: as §1

[3] = test system: RARg homodimer (NR concentration 270 nM)
In short: as §1

[4] = test system: RXRa DBDmut IVT, anti-RXR (DBD mutation: RXRa K156A/R161A, NR concentration 90 nM)
In short: as §1

[5] = test system: RXRa homodimer (NR concentration 180 nM)
In short: as §1

[6] = test system: THRa:RXRa (NR concentration 90 nM, RXRa partner concentration 90 nM)
In short: as §1

[7] = test system: THRa homodimer (NR concentration 90 nM)
In short: as §1

[8] = test system: VDR homodimer (NR concentration 270 nM)
In short: as §1

Sequence | PBM binding z-score [1] | PBM binding z-score [2] | PBM binding z-score [3] | PBM binding z-score [4] | PBM binding z-score [5] | PBM binding z-score [6] | PBM binding z-score [7] | PBM binding z-score [8]
CATACTGGGCCAAAAAGGTCATTGATGCCGATAA | 4.48 | 4.89 | 4.82 | 1.25 | 5.11 | 3.14 | 0.641 | 3.14
CCAGACAGGTGAGAAGGTAAGTCAGCCTCGATTA | 0.641 | 0.215 | 0.357 | 0.0817 | 0.216 | 0.3 | 0.145 | -0.136
CTACCAAGGTGAACAAGGTCGTCGATTACTATTC | 2.3 | 2.1 | 1.77 | 1.08 | 2.25 | 3.64 | 1.9 | 1.44
TTACCAAGTTGAAGGTCGTTGATCCCTCTGTAGA | 1.15 | 0.339 | 0.342 | 1.07 | 1.2 | 1.26 | 0.0178 | 1.49
AGAACGAGGGCAATGAGTTGATAACACGGGTGGC | 0.742 | 1.31 | 1.53 | 1.96 | 0.961 | 1.04 | -0.289 | 3.3
CTAGAAAGGTCGTGCTCAGGTGAGTATACCAAAC | 2.93 | 4.96 | 3.62 | 2.16 | 4.44 | 4.02 | 0.909 | 0.842
TCTAGCAGGCCAGAGGGTCACTCAAGAGGTACGG | 2.8 | 2.56 | 2.39 | -0.167 | 2.61 | 1.54 | -0.299 | 0.59
ATCTCTAGGTATCAAGTTCAGTGAAAGAGAGGAC | 1.89 | 1.07 | 1.17 | 1.34 | 0.64 | 1.03 | 0.846 | 2.79
TAGCCTAGGTCATGCTGGCCAGTATAGTGTCGGC | 3.02 | 3.72 | 4.32 | 0.579 | 2.71 | 3.03 | 0.898 | -0.0948
CAGCCTAGGTCAGGGCCAGTCTAGGAGGAACGTT | 2.6 | 2.83 | 3.7 | -0.45 | 1.5 | 1.98 | 0.28 | -0.275
AGATTGAGGTTAAGATCAGGGAAACAGAATACAT | 1.42 | 2.1 | 1.78 | 1.36 | 2.48 | 2.7 | 1.12 | 0.928
CCTAGCGGGCCAATCTGGGTCACTCAAGGCTTGA | 2.14 | 0.91 | 0.984 | -0.4 | 0.724 | 3.59 | 0.327 | -0.159
TAGCCTAGGTCCTGCGGGCCAGTATAGTGTCGGC | -0.744 | -0.626 | -0.818 | -1.46 | -0.822 | -1.56 | -0.966 | -0.992
GCTTACGGGTCACAGGTTATAGCATGAATAGAAT | 2.95 | 5.09 | 4.66 | 2.03 | 5.84 | 2.86 | 0.315 | 0.608
GGATCGAGGGCAAGTTGATAGCAGAGTTTGATGG | 1.54 | 1.6 | 1.96 | 1.95 | 0.72 | 1.26 | 0.374 | 2.06
TCGAGTAGGTTATCAATGGGGCATTCAGCTTTCT | 0.483 | 0.919 | 0.272 | 0.822 | 0.432 | 0.0952 | -0.223 | -0.119
CCTCGGAGGGCAACAGGAGGTCAGAGCTGCCAGA | 3.73 | 5.71 | 4.23 | 0.315 | 3.16 | 3.26 | 0.313 | 1.22
CCGACTGAGGCAAGGTTACCATAACGCACAGCCA | 1.01 | 0.557 | 0.458 | 0.18 | 0.97 | 1.26 | 0.413 | 0.118
GCTAGTTGGTCAGTAAAAGGTCACACACCGGTCG | 5.15 | 5.32 | 4.87 | 0.715 | 5.2 | 3.52 | 2.08 | 1.99
CTCGAAAGGTCGGTTGAGGTGAGAATACGGATAA | 2.21 | 3 | 3.18 | 0.839 | 2.33 | 4.84 | 1.13 | 0.742
CCCGAAAGGTCGGTTGAGGTGAGTATACGGATAA | 2.61 | 2.9 | 3 | 0.858 | 2.41 | 4.99 | 1.8 | 0.636
ATGTCTAGGTAAAGTTCAGTGAAAGATCGATAGA | 2.59 | 2.12 | 2.62 | 1.25 | 1.5 | 1.17 | 0.000451 | 2.39
ACAGACAGGTGATGAAGGTAACTCATGCTATCAT | 0.0338 | 0.394 | 0.615 | -0.0265 | 0.382 | 0.149 | -0.485 | -0.456
ACTCGGAGGACAAAGGGCAGAGCTACGCCAGTGA | 1.69 | 1.81 | 1.91 | 0.468 | 0.615 | 0.877 | -0.631 | -0.288
TAGCCTAGATCATTCAGGGGCCAGTATAGAAAGC | 0.182 | 0.658 | 0.249 | -0.277 | 0.341 | 0.0485 | -0.624 | -0.00416
ACTAGCAGGCCAAGTTTGGGTCAATCAAACAAAG | 2.11 | 2.43 | 1.43 | -0.255 | 0.858 | 2.25 | 0.6 | 0.00979
GCTGCTAGGTCAACTGATGGTCAGCTGAAGCTCG | 3.56 | 5.1 | 5.51 | 1.55 | 2.82 | 3.12 | 1.05 | -0.0434
CGTCCAAGGGCATAGGAGGTCAGTGAAGACAGAT | 3.72 | 3.42 | 3.68 | 1.44 | 2.65 | 4.64 | 0.738 | 2.25
